Drawing on PubChem BioAssay (NCATS), this text covers Potency and outcome for 19 compounds.

Structures are written as SMILES. Results filed as inconclusive are left out. Calls of active or inactive are those of the source. Calls follow the shape of the dose curve; as a rule, active = well fitted cell-killing curve with a large enough effect; inconclusive = small, poorly fitted or top-dose-only effect; inactive = flat fitted curve, though single readings scatter.

Assay [1] is described as follows: Cell Viability - LYMP2-017 (AID 972).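 Also: cells exposed to compound for 24 hours at 37 °C; nearly all actives have a fitted effect of over 55% in size.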 Also: potency is read from the fitted curve at half-maximal effect. In outline:
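Steps: plate 2500 lymphoblastoid cells per well; incubate 5 hr at 37 C; add compound across a concentration series and incubate 24 hr at 37 C; add CellTiter-Glo and read luminescence after 30 min at room temperature; fit Hill curves for AC50.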

A short description of assay [2]: Cell Viability - LYMP2-019 (AID 973). Also: nearly all actives have a fitted effect of over 55% in size. Also: potency is read from the fitted curve at half-maximal effect. A digest of the protocol: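 Cells plated at 2500/well and allowed 5 hr at 37 C before compound addition. After 24 hr incubation, CellTiter-Glo reagent was added, plates sat 30 min at room temperature, and luminescence was recorded.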
Assay [3] in a line: Cell Viability - LYMP2-021 (AID 974).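 Also: compound exposure lasts 24 hours at 37 °C; nearly all actives have a fitted effect of over 55% in size.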 Also: potency is read from the fitted curve at half-maximal effect. A digest of the protocol: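 Concentration-response cytotoxicity in a human lymphoblastoid line: 24 hr treatment at 37 C in complete culture medium, tetraoctylammonium bromide as positive control, luminescent ATP quantitation as viability measure.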
Assay [4] can be described thus: Cell Viability - LYMP2-023 (AID 975).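 Also: cells exposed to compound for 24 hours at 37 °C; nearly all actives have a fitted effect of over 55% in size.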 Also: potency is read from the fitted curve at half-maximal effect. A digest of the protocol: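 Concentration-dependent drop in intracellular ATP measures acute cytotoxicity in a human lymphoblastoid line treated for 24 hours in complete culture medium. AC50 values are taken from Hill-equation fits of qHTS data.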
Assay [5] is described as follows: Cell Viability - LYMP2-025 (AID 976). Also: series mostly up to about 92 µM. A digest of the protocol:
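In qHTS format, LYMP2-025 lymphoblastoid cells in complete culture medium received compound for 24 hr; ATP-based CellTiter-Glo signal gave viability, with AC50 derived by Hill equation.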

Assay [6] in a line: Cell Viability - LYMP2-002 (AID 977). Also: series mostly up to about 92 µM. In outline:
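Luminescent ATP readout (CellTiter-Glo, 30 min room temperature) after 24 h compound exposure at 37 C of a human lymphoblastoid line, 2500 cells/well. AC50 values derived by standard Hill fitting of qHTS concentration-response data.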

The nature of assay [7]: Cell Viability - LYMP2-006 (AID 978).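 Also: cells exposed to compound for 24 hours; nearly all actives have a fitted effect of over 60% in size.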 Also: potency is read from the fitted curve at half-maximal effect. A digest of the protocol:
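Human lymphoblastoid cells (LYMP2-006), 2500/well in complete medium, were treated with compound for 24 hr at 37 C. Cellular ATP was read by CellTiter-Glo luminescence after 30 min, and AC50 values came from Hill-equation fits of concentration-response data.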

Assay [8] in a line: Cell Viability - LYMP2-007 (AID 979).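 Also: cells exposed to compound for 24 h before reading; nearly all actives have a fitted effect of over 60% in size.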 Also: potency is read from the fitted curve at half-maximal effect. In outline: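 Acute toxicity is scored as a concentration-dependent fall in intracellular ATP in human lymphoblastoid cells treated 24 hr at 37 C, measured by luciferase luminescence; Hill-equation modelling yields AC50.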
Assay [9] can be described thus: Cell Viability - LYMP2-008 (AID 980). Also: nearly all actives have a fitted effect of over 60% in size. In outline:
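Acute cytotoxicity is scored as concentration-dependent loss of cellular ATP in a human lymphoblastoid line after 24 hr treatment at 37 C. ATP is quantified by luciferase luminescence.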

The nature of assay [10]: Cell Viability - LYMP2-010 (AID 981). Also: potency is read from the fitted curve at half-maximal effect. A digest of the protocol:
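Acute toxicity is scored as a concentration-dependent loss of cellular ATP in human lymphoblastoid cells after 24 hr compound exposure in complete medium. Tetraoctylammonium bromide is the positive control.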

Take `CC1=CC(=O)NS(=O)(=O)O1`: the Potency result in [1], in [2], in assay [3], in [4], in [7] and in [8] was “inactive” throughout. Further, the Potency entry in assay [9] and in [10] was “inactive” throughout. For the same compound, the result in [5] and in assay [6] was inactive.
`CC[C@H]1OC(=O)[C@H](C)[C@@H](O[C@H]2C[C@@](C)(OC)[C@@H](O)[C@H](C)O2)[C@H](C)[C@@H](O[C@@H]2O[C@H](C)C[C@H](N(C)C)[C@H]2O)[C@](C)(O)C[C@@H](C)CN(C)[C@H](C)[C@@H](O)[C@]1(C)O`: the Potency entry in [1], in assay [2], in assay [3], in assay [4], in assay [7] and in [8] was “inactive” throughout. Also, the Potency result in [9] and in assay [10] was “inactive” throughout. Further, the call in assay [5] and in [6] was inactive.
For the compound `CO`, the Potency result in assay [1], in [2], in assay [3], in assay [4], in [7] and in assay [8] was “inactive” throughout. For the same compound, the Potency entry in assay [9] and in [10] was “inactive” throughout. In addition, the compound was called inactive in assay [5] and in [6].
For `CC/C=C\C/C=C\C/C=C\CCCCCCCC(=O)O`, the Potency in [1] is 50.1 µM (active); in [2], 50.1 µM (active); in assay [3], 50.1 µM (active); in assay [8], 39.8 µM (active); in assay [10], 39.8 µM (active). For the same compound, the result in [6] was inactive.
Consider `CCCCC`, for which the Potency result in [1], in [2], in assay [3], in assay [4], in assay [7] and in assay [8] was “inactive” in each case. In addition, the Potency result in assay [9] and in assay [10] was “inactive” in each case. Also, the compound was called inactive in assay [5] and in assay [6].
`C[C@H]1O[C@@H](O[C@H]2[C@@H](O)C[C@H](O[C@H]3[C@@H](O)C[C@H](O[C@H]4CC[C@@]5(C)[C@H](CC[C@@H]6[C@@H]5C[C@@H](O)[C@]5(C)[C@@H](C7=CC(=O)OC7)CC[C@]65O)C4)O[C@@H]3C)O[C@@H]2C)C[C@H](O)[C@@H]1O`: the Potency in assay [1] and in [10] was 0.251 µM (active) throughout.
As to `O=P(O)(O)O`, the Potency result in assay [1], in [2], in assay [3], in assay [4], in assay [7] and in assay [8] was “inactive” throughout. Further, the Potency entry in assay [9] and in [10] was “inactive” in each case. Besides, the outcome in [5] and in assay [6] was inactive.
Take `Cc1ncc[nH]1`: the Potency result in [1], in assay [2], in assay [3], in [4], in [7] and in assay [8] was “inactive” throughout. The Potency result in assay [9] and in assay [10] was “inactive” in each case. Further, the outcome in [5] and in [6] was inactive.
`CCOC(C)OCC`: the Potency entry in assay [1], in [2], in assay [3], in assay [4], in [7] and in [8] was “inactive” each time. Also, the Potency result in assay [9] and in assay [10] was “inactive” throughout. For the same compound, the compound was classed as inactive in assay [5] and in assay [6].
Turning to `O=c1n(CC2CO2)c(=O)n(CC2CO2)c(=O)n1CC1CO1` (stereo not given), the Potency is 39.8 µM (active) in assay [1]; 39.8 µM (active) in assay [2]; 31.6 µM (active) in [3]; 39.8 µM (active) in assay [4]; 39.8 µM (active) in [7]; 39.8 µM (active) in assay [8]. In addition, the Potency in [10] was 25.1 µM (active).
`OCc1ccccc1`: the Potency result in assay [1], in assay [2], in assay [3], in [4], in [7] and in assay [8] was “inactive” throughout. The Potency entry in assay [9] and in assay [10] was “inactive” in each case. Further, the outcome in assay [5] and in [6] was inactive.
On to `CCCCO`, for which the Potency result in assay [1], in assay [2], in assay [3], in assay [4], in assay [7] and in [8] was “inactive” in each case. The Potency entry in [9] and in [10] was “inactive” in each case. For the same compound, the compound was classed as inactive in [5] and in assay [6].
Consider `Cc1ccc(S(=O)(=O)O)cc1C`, for which the Potency result in assay [1], in [2], in assay [3], in assay [4], in assay [7] and in [8] was “inactive” in each case. Further, the Potency result in [9] and in [10] was “inactive” throughout. The call in [5] and in [6] was inactive.
In the case of `CC(C)O`, the Potency entry in assay [1], in [2], in assay [3], in assay [4], in [7] and in assay [8] was “inactive” each time. Further, the Potency entry in assay [9] and in assay [10] was “inactive” in each case. Moreover, the result in [5] and in [6] was inactive.
As for `O.O.O.O.O.O.O.O=S(=O)([O-])[O-].[Co+2]`, the Potency result in [1], in assay [4], in [7] and in assay [9] was “inactive” each time. Besides, the result in [5] was inactive.
For the compound `OC[C@H]1O[C@@H]2O[C@H]3[C@H](O)[C@@H](O)[C@@H](O[C@H]4[C@H](O)[C@@H](O)[C@@H](O[C@H]5[C@H](O)[C@@H](O)[C@@H](O[C@H]6[C@H](O)[C@@H](O)[C@@H](O[C@H]7[C@H](O)[C@@H](O)[C@@H](O[C@H]1[C@H](O)[C@H]2O)O[C@@H]7CO)O[C@@H]6CO)O[C@@H]5CO)O[C@@H]4CO)O[C@@H]3CO`, the Potency entry in assay [1], in assay [2], in assay [3], in assay [4], in assay [7] and in assay [8] was “inactive” in each case. The Potency entry in assay [9] and in [10] was “inactive” each time. In addition, the result in assay [5] and in [6] was inactive.
As to `Oc1ccc(/C=C/c2cc(O)cc(O)c2)cc1`, the Potency entry in [1], in assay [2], in [3], in assay [4], in assay [7] and in [8] was “inactive” each time. Besides, the Potency result in assay [9] and in assay [10] was “inactive” throughout. The compound was classed as inactive in assay [5] and in assay [6].
As to `OCC(O)CO`, the Potency result in assay [1], in assay [2], in assay [3], in [4], in [7] and in assay [8] was “inactive” in each case. The Potency entry in assay [9] and in [10] was “inactive” throughout. In addition, the compound was called inactive in [5] and in [6].
`OCl`: the Potency result in assay [1], in [2], in assay [3], in assay [4], in assay [7] and in assay [8] was “inactive” each time. The Potency result in assay [9] and in assay [10] was “inactive” each time. The result in assay [5] and in assay [6] was inactive.
